Columns and labels:
Conditions in all cases: concentration: 1 μM, replicates: in singlicate; n = 1
[1] = test system: CAMKK1
[2] = test system: CAMKK2
[3] = test system: CASK
[4] = test system: T1, CDC2L1
T1 construct: gene CDK11B

[5] = test system: CDC2L2
[6] = test system: T2, CDC2L5
T2 construct: gene CDK13

[7] = test system: T3, CDK11
T3 construct: gene CDK19

[8] = test system: CDK2
[9] = test system: CDK3
[10] = test system: CDK4-cyclinD1
[11] = test system: CDK4-cyclinD3
[12] = test system: CDK4
[13] = test system: CDK5
[14] = test system: CDK7
[15] = test system: CDK8
[16] = test system: CDK9
[17] = test system: CDKL1
[18] = test system: CDKL2
[19] = test system: CDKL3
[20] = test system: CDKL5
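Also: KINOMEscan kinase panel screen.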

Compound	%Inh [1] [%]	%Inh [2] [%]	%Inh [3] [%]	%Inh [4] [%]	%Inh [5] [%]	%Inh [6] [%]	%Inh [7] [%]	%Inh [8] [%]	%Inh [9] [%]	%Inh [10] [%]	%Inh [11] [%]	%Inh [12] [%]	%Inh [13] [%]	%Inh [14] [%]	%Inh [15] [%]	%Inh [16] [%]	%Inh [17] [%]	%Inh [18] [%]	%Inh [19] [%]	%Inh [20] [%]
CCn1cnc2c(N)ncnc21 [GW345098]	8	2	31	1	6	0	0	0	1	0	0	0	28	20	7	0	25	0	0	0
CN1c2ccc(CNc3ccc(F)cc3)cc2-c2c(cnn2C)S1(=O)=O	0	0	22	0	0	15	0	0	0	13	0	0	0	0	0	0	9	0	0	0
CC(=O)Nc1ccc(COc2ccc(Nc3ccnc4cc(-c5ccccn5)ccc34)cc2)cc1.Cl [GW440148]	4	26	1	12	11	0	17	1	0	0	0	0	0	0	8	14	7	12	0	0
COc1ccc(Nc2nccc(N3CCC(NC(=O)Nc4cc(C)ccc4C)C3)n2)cc1 (stereo not shown) [GSK1379741]	0	0	3	0	0	0	70	0	7	0	0	0	0	0	11	0	0	44	0	5
Cc1cccc(-c2nc(Nc3ccc4ncsc4c3)c3ccccc3n2)n1 [GW867588]	0	20	1	0	13	0	0	9	6	0	0	7	0	17	43	3	1	0	1	0
